Molecules are shown by their SMILES. About 2,500 (5.3%) of roughly 47,000 compounds were called active. No stated cut-off is given here; in the data, active means inhibition above about 30%; inactive means the rest. Many of the other results were omitted from the sample, so actives are more common in it than they were.

Ubiquitin carboxyl-terminal hydrolase 30 (Homo sapiens), sequence (Q70CQ3 whole entry, looked up): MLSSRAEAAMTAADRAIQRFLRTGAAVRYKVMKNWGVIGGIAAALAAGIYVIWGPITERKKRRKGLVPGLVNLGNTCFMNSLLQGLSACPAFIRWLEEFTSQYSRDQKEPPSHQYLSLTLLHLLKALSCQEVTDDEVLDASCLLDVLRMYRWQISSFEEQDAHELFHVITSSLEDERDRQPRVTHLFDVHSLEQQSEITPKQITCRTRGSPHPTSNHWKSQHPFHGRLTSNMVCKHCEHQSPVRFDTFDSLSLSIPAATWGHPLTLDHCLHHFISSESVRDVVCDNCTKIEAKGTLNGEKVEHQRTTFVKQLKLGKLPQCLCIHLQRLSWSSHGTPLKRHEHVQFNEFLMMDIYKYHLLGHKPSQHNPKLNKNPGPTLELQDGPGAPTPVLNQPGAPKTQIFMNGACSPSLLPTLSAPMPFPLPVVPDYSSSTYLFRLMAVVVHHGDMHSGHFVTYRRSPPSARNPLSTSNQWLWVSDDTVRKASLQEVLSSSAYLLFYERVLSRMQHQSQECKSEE

This test has as its target Ubiquitin carboxyl-terminal hydrolase 30 (Homo sapiens) (UniProt Q70CQ3). Nature of the test: inhibitors of human USP30 deubiquitinase (AID 1645860). The following applies: purified USP30, Ub-rhodamine cleavage fluorescence; at 25 µM; hits give high values.
What is called inhibition is the drop in the measured response relative to a control, in per cent. As to `Cc1cnc(N2CCC3(CC(=O)N(c4cccnc4)C3)C2)nc1` (stereo unspecified), the inhibition was -20.9% (inactive).

Take `O=C1C(O)=C(c2ccc(O)c(O)c2)C(=O)C(O)=C1c1ccccc1`: the inhibition is 50.5% (active).

Consider `COc1ccc2[nH]c3c(c2c1)CCN1C(=O)N([C@@H](C)C(=O)NCC(=O)O)C(=O)[C@]31C`, for which the inhibition is -8.05% (inactive). The result for `O=C(NCc1ccccc1F)c1nnn(-c2ccccc2)n1` reads 14.4% (inactive). The result for `O=C(Oc1cccc([N+](=O)[O-])c1)C(c1ccccc1)c1ccccc1` reads 25% (inactive). The result for `Cc1cccc(NC(=O)Nc2ccc3c(c2)N(S(=O)(=O)c2ccccc2)CC3)c1C` reads 30.5% (active); that for `COc1cc(NS(=O)(=O)c2ccc3c(c2)N(C)CCO3)cc(OC)c1`, 0.0144% (inactive); that for `O=c1[nH]c2c(-c3ccccn3)nsc2c(=O)n1Cc1cccnc1`, 2.65% (inactive).

Take `CC1CCC(NC(=O)Cn2c(=O)[nH]c3ccccc3c2=O)CC1` (stereo unspecified): the inhibition was 26.9% (inactive). For `N#Cc1ccc(C(=O)Nc2cccc(-c3noc(C4CC4)n3)c2)c(F)c1`, the inhibition was 13.2% (inactive). Consider `Cc1cnc(NC(=O)Cn2cnc3c2c(=O)n(C)c(=O)n3C)s1`, for which the inhibition was 30.8% (active). The result for `CN(C)c1ccc(CNC(=O)c2cc(CN3CCOCC3)on2)cc1` reads 22% (inactive). Consider `CCOc1ccccc1NC(=O)Nc1cc(-c2nc3ccccc3o2)ccc1OC`, for which the inhibition was 58.5% (active). Take `COc1ccc(-c2nc(-c3nnn(Cc4cccc(F)c4)c3C)no2)cc1`: the inhibition is 8.22% (inactive). As for `O=C(c1cnc2sc3c(n2c1=O)CCC3)N1CCCCC1`, the inhibition was -37.1% (inactive). The same measure for `O=C(CN(c1ccc(Cl)cc1Cl)S(=O)(=O)c1ccccc1)NCc1ccncc1`: 2.13% (inactive). Take `Cc1cc(C)n(-c2ccc(C(=O)NCC(c3ccccc3)c3c[nH]c4ccccc34)cc2)n1` (stereo unspecified): the inhibition was -19.5% (inactive). With `O=C(NCCc1ccccc1)c1ccc2c(=O)n(Cc3ccco3)c(=O)n(Cc3cccc([N+](=O)[O-])c3)c2c1`, the inhibition is 66.4% (active).

Consider `CCc1nnc(NC(=O)c2cc(-c3ccc(C)c(C)c3O)n[nH]2)s1`, for which the inhibition is 17.9% (inactive).

On to `COc1ccc(NC(=O)C2=C(C)Nc3ncnn3C2c2cccc(OCc3ccc(F)cc3)c2)c(OC)c1` (stereo unspecified), for which the inhibition was 60.3% (active). The result for `CC(=O)Nc1cccc(NC(=O)CSc2cn(CC(=O)N3CCC(C)CC3)c3ccccc23)c1` reads -1.08% (inactive). As to `COc1cccc(-c2ocnc2C(=O)NCc2ccc(OC)c(OC)c2)c1`, the inhibition is -25.4% (inactive).

With `Cc1nn(-c2cccc(F)c2)c2c1c(C)c(CCC(=O)NCc1ccccn1)c(=O)n2C`, the inhibition was 58.6% (active). As for `CNC(=O)NC1CCN(c2nc3cccnc3n(Cc3ccc(C)cc3)c2=O)CC1`, the inhibition is -0.331% (inactive). Regarding `O=C(NCC(=O)N1CCCc2ccccc21)c1cccc2[nH]ccc12`, the inhibition was 5.02% (inactive). The same measure for `CCOCCCNc1ncnc2c1sc1nc(N3CCOCC3)c3c(c12)CC(C)(C)OC3`: -0.00409% (inactive); for `COc1ccc(-c2nc(N(Cc3ccccc3)C(=O)CN3CCOCC3)sc2C)cc1`: -14.4% (inactive); for `Cc1cccc(NC(=O)Cn2c(C)ccc(NC(=O)Nc3cccc(C)c3)c2=O)c1`: 34.8% (active). `O=C(Nc1ccc2sc(NC(=O)C3CCCCC3)nc2c1)NC1CCCC1`: the inhibition is 0.0388% (inactive). The same measure for `O=C(NC1CCCCC1)c1ccc2c(=O)nc3c(-c4ccccc4F)n[nH]n3c2c1`: -42.8% (inactive). On to `COCCN1C(=O)Cc2c(C)nc(C3(C)CCCN(c4cc(C)ncn4)C3)nc21` (stereo unspecified), for which the inhibition was -104% (inactive). The result for `Cc1ccc(S(=O)(=O)N(CC(=O)NC(C)c2ccccc2)Cc2ccccc2F)cc1` (stereo unspecified) reads 32.6% (active); that for `COc1ccc(C2c3c(oc4ccccc4c3=O)C(=O)N2c2cc(C)on2)cc1` (stereo unspecified), 23.7% (inactive).

As to `CCc1ccc(-n2nnc(C(=O)Nc3nnc(CC)s3)c2C)cc1`, the inhibition is 30.5% (active). The result for `O=C(CCCOc1ccc(F)cc1F)N1CCC(c2[nH]nc3nccnc23)CC1` reads -12.7% (inactive); that for `Cc1nc2ccccc2c(=O)n1CC(=O)N1CCCc2ccccc21`, 17.4% (inactive).

`COc1ccc(-c2nc3c(c(=O)c4ccccc4n3C)c(=O)n2CCc2ccc(OC)c(OC)c2)cc1`: the inhibition was 7.98% (inactive).

In the case of `O=C(Nc1ccc(Cl)cc1F)c1cc(-c2ccccn2)n[nH]1`, the inhibition was 12.6% (inactive). The result for `O=C(NC1CCCC1)c1csc(C(=O)N2CCCC2)n1` reads 3.97% (inactive); that for `O=C(Cn1cnc2c(sc3ccccc32)c1=O)Nc1ccc2c(c1)OCCO2`, -498% (inactive); that for `COC(=O)c1ccccc1NC(=O)Cn1cc(S(=O)(=O)Cc2ccc(C)cc2)c2ccccc21`, -13.4% (inactive). Turning to `COCCn1cnc2nnc3ccc(C(=O)NC(C)C)cc3c21`, the inhibition was -9.87% (inactive). As for `CNc1nc(C2CCCN(C(=O)C3CCCCC3)C2)nc2c1CNCC2` (stereo unspecified), the inhibition is -11.2% (inactive). As for `CCOc1nc2cccnc2n(CC(=O)Nc2ccc(F)cc2F)c1=O`, the inhibition was -13% (inactive).

Consider `CNC(=O)c1sc2nccnc2c1C1CCN(C(=O)c2cccc(F)c2)CC1`, for which the inhibition was 13.3% (inactive). As for `O=C(Cn1c(=O)n(Cc2ccc3c(c2)OCO3)c(=O)c2cccnc21)Nc1ccc(F)cc1`, the inhibition is 21.5% (inactive).

Regarding `O=C(O)C1(Cc2nc3ccccc3s2)CCCCC1`, the inhibition was 11.5% (inactive).

As to `CC(CCc1ccccc1)NCc1c(C(=O)O)n(Cc2ccccc2F)c2ccccc12` (stereo unspecified), the inhibition was 33.3% (active). On to `COc1ccc(NC(=O)CSc2cn(CC(=O)N3CCCC3)c3ccccc23)cc1`, for which the inhibition is 18.7% (inactive). As to `Cc1nn(-c2ccc(F)cc2)c2c1C(C(=O)c1cc3ccccc3o1)CC(=O)N2` (stereo unspecified), the inhibition is -18.2% (inactive). The same measure for `CC(C)Cc1cc(C(=O)N2CCN(C)CC(C(N)=O)C2)on1` (stereo unspecified): 16.9% (inactive); for `O=C(Nc1ccccc1F)NC1CCCN(c2cc(-c3ccncc3)[nH]n2)C1` (stereo unspecified): 34.3% (active); for `Cc1ccc(Cn2c(C)c(CNCCC3=CCCCC3)c(C(=O)O)c2C)cc1`: -1.85% (inactive). Take `Cc1cc(Nc2ncc(C)s2)cc(C2CCCN2c2ncccn2)n1` (stereo unspecified): the inhibition is -49.2% (inactive). The same measure for `COc1cn(CC(=O)Nc2cccc(C)c2)c(CSc2ccc(C)cc2)cc1=O`: -0.0406% (inactive); for `COc1cc(OC)cc(-c2nnc(NC(=O)c3ccc([N+](=O)[O-])o3)o2)c1`: 40.1% (active); for `Cc1cncc(C2CCCN(C(=O)CCc3cc(Cl)no3)C2)n1` (stereo unspecified): -18.4% (inactive). On to `Cc1ccc(CCNCc2c(C(=O)O)n(C)c3ccccc23)cc1`, for which the inhibition was -4.51% (inactive). For the molecule `CC(=O)Nc1ccc(S(=O)(=O)NCc2ccc(C(=O)NCc3ccc(C)cc3)cc2)cc1`, the inhibition is -1.25% (inactive).

On to `CNC(=O)Nc1ccc(C2(C(=O)NC3CCCC3)CCC2)cc1`, for which the inhibition is -19.9% (inactive). Regarding `Cc1ccc(CNC(=O)c2cnn3c4c(cnc23)C(=O)CCC4)cc1`, the inhibition was -12.6% (inactive).

Source of the values: PubChem BioAssay AID1645860 (Buhrlage Lab, Dana-Farber Cancer Institute and Novartis …, 2021).
